A number with no mark means an inactive call. Where a call stands in place of a potency, no number is given. For some of these results: Potency and affinity values are given separately. Active and inactive are the calls of the source. Unless noted, no rule for the calls is given here.
How the values were obtained:
[1] = antimalarial activity against Dd2 strain (AID 2302;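 active = growth inhibition above 50% at the single 2 µM test dose, taken to imply half-maximal potency below 2 µM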); conditions: P. falciparum Dd2 in RBCs, LDH growth readout, 72 h; at 2 µM; stronger effect = higher value
[2] = human hepatoma cell viability loss – ATP luminescence, cytotoxicity control for P. falciparum antimalarial project, primary screen (AID 2303;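 active = inhibition above 50%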); conditions: HepG2 viability, 24-48 h, at 10 µM, stronger effect = higher value
[3] = target: L-lactate dehydrogenase (Plasmodium falciparum (isolate CDC / Honduras)) (UniProt Q27743); test: PfLDH activity inhibition – cell lysate, 3D7 strain, counter-screen for P. falciparum growth inhibition project (AID 2304); conditions: P. falciparum 3D7 crude extract, LDH APAD/NBT absorbance; at 2 µM; stronger effect = higher value
[4] = inhibition of 3D7 malaria parasite growth – strain 3D7 (AID 2306); conditions: P. falciparum 3D7 erythrocytic growth, LDH absorbance, 72 h; at 2 µM; stronger effect = higher value
[5] = target: Calcium-dependent protein kinase 1 (Plasmodium falciparum (isolate 3D7)) (UniProt P62344); test: PfCDPK1 kinase inhibitors, biochemical, TCAMS library (AID 1159585; cut-off not given, nearly all actives have IC50 up to about 0.98 µM;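 also: inhibitors leave more ATP so luminescence rises with inhibition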); conditions: recombinant PfCDPK1, Kinase-Glo ATP depletion luminescence
[6] = target: Plasmodium falciparum protein kinase 6 (PK6, PF3D7_1337100) (UniProt Q8IDW1); test: PfPK6 kinase inhibitors, biochemical, TCAMS library (AID 1159586); conditions: recombinant PfPK6, Kinase-Glo ATP depletion luminescence
[7] = target: Protein kinase 7 (PK7), Plasmodium falciparum 3D7 (PF3D7_0213400) (UniProt Q7YTF7); test: inhibition of Plasmodium PK7 catalytic activity – biochemical, TCAMS antimalarial set, Kinase-Glo luminescence (AID 1159587); conditions: recombinant PfPK7, Kinase-Glo ATP depletion luminescence
[8] = target: Calcium-dependent protein kinase 4 (Plasmodium falciparum (isolate 3D7)) (UniProt Q8IBS5); test: PfCDPK4 kinase inhibitors, biochemical, TCAMS library (AID 1159588; cut-off not given, nearly all actives have IC50 up to about 0.91 µM); conditions: recombinant PfCDPK4, Kinase-Glo ATP depletion luminescence
Calcium-dependent protein kinase 4 (Plasmodium falciparum (isolate 3D7)), sequence (Q8IBS5 whole entry, looked up): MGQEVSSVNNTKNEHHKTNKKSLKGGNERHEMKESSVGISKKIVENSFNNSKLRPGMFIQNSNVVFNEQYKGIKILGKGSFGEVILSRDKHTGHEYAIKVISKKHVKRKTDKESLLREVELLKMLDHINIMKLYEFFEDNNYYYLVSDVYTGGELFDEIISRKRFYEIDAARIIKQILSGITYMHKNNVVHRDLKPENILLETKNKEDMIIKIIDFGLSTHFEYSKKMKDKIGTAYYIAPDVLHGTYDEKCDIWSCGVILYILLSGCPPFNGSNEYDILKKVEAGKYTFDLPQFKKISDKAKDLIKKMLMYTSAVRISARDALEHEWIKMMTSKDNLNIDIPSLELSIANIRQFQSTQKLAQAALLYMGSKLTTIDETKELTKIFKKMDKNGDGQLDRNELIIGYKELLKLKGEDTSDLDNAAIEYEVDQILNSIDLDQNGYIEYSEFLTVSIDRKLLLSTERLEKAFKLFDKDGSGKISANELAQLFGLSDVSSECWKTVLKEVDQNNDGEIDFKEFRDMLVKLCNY

Protein kinase 7 (PK7), Plasmodium falciparum 3D7 (PF3D7_0213400), sequence (Q7YTF7 1-343): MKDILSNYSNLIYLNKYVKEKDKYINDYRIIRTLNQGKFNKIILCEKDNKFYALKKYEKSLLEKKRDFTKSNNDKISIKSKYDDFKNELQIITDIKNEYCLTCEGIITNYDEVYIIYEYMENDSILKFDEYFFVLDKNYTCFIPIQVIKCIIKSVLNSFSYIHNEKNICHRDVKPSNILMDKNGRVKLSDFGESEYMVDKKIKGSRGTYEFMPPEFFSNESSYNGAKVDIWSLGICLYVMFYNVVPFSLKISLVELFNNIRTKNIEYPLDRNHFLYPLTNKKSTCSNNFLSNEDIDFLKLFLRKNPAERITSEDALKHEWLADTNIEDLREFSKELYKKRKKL
Plasmodium falciparum protein kinase 6 (PK6, PF3D7_1337100), sequence (Q8IDW1 1-305): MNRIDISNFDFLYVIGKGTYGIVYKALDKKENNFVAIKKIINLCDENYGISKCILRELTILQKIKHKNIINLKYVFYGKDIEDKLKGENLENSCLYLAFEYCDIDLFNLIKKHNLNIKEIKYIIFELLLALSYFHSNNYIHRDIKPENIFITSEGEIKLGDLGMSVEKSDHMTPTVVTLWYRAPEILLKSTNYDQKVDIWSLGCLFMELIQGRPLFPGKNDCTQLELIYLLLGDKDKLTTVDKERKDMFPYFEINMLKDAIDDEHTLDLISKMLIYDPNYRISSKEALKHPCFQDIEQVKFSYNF
Calcium-dependent protein kinase 1 (Plasmodium falciparum (isolate 3D7)), sequence (P62344 whole entry, looked up): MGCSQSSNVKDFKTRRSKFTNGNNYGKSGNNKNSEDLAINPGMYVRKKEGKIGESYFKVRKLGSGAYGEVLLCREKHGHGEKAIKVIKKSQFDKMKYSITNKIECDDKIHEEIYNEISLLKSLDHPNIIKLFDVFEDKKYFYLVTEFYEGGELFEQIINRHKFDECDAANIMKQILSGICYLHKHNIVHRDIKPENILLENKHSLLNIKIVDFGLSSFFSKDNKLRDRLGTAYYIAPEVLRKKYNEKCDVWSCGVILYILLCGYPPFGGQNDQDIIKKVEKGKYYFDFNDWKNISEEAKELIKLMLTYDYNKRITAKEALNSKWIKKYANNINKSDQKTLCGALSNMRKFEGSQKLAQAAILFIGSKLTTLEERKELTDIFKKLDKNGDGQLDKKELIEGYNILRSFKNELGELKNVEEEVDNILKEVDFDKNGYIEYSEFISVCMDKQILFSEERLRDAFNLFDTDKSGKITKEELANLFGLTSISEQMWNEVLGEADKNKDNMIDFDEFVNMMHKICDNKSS
L-lactate dehydrogenase (Plasmodium falciparum (isolate CDC / Honduras)), sequence (Q27743 whole entry, looked up): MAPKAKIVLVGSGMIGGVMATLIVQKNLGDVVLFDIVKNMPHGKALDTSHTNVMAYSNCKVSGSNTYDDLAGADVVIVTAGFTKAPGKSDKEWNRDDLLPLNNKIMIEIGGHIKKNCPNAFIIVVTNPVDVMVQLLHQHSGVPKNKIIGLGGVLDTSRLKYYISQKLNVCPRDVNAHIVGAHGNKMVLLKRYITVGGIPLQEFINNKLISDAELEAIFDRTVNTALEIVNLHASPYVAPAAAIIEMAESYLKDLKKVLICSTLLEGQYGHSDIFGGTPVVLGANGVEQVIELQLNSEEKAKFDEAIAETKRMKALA

COc1ccc(-c2nonc2NC(=O)c2ccc(C(C)(C)C)cc2)cc1OC
growth inhibition [1]: 73% (active)
inhibition [2]: -3%
inhibition [3]: -2%
growth inhibition [4]: 99% (active)
outcome [5]: inactive
outcome [6]: inactive
outcome [7]: inactive
outcome [8]: inactive

CCn1ccc2c(N3CCCCS3(=O)=O)cc(C(=O)N[C@@H](Cc3ccccc3)[C@H](O)CNC3CCCCC3)cc21
growth inhibition [1]: 98% (active)
inhibition [2]: 1%
inhibition [3]: 1%
growth inhibition [4]: 98% (active)
outcome [5]: inactive
outcome [6]: inactive
outcome [7]: inactive
outcome [8]: inactive

COc1cc(Nc2nccc(NCC(O)c3ccc(C(F)(F)F)cc3)n2)cc(OC)c1OC (stereo not given)
growth inhibition [1]: 14%
inhibition [2]: 45%
inhibition [3]: -2%
growth inhibition [4]: 91% (active)
outcome [5]: inactive
outcome [6]: inactive
outcome [7]: inactive
outcome [8]: inactive

CCCN(C(=O)c1ccccc1C)c1nnc(-c2ccccc2C)s1
growth inhibition [1]: 65% (active)
inhibition [2]: 16%
inhibition [3]: -7%
growth inhibition [4]: 90% (active)
outcome [5]: inactive
outcome [6]: inactive
outcome [7]: inactive
outcome [8]: inactive

O=C(Nc1ccc(-c2csc(-c3nc4ccccc4[nH]3)c2)cc1)Nc1ccc(F)c(F)c1F
growth inhibition [1]: 64% (active)
inhibition [2]: 67% (active)
inhibition [3]: 2%
growth inhibition [4]: 100% (active)
outcome [5]: inactive
outcome [6]: inactive
outcome [7]: inactive
outcome [8]: inactive

OCCn1c(CNCCCNc2nc3ccccc3[nH]2)cc2c(Cl)cc(Cl)cc21
growth inhibition [1]: 0%
inhibition [2]: 29%
inhibition [3]: -6%
growth inhibition [4]: 95% (active)
outcome [5]: inactive
outcome [6]: inactive
outcome [7]: inactive
outcome [8]: inactive

Cc1ccc(OCC2CCN(c3ncc(C(=O)NC4CC4)cc3Cl)CC2)cc1
growth inhibition [1]: 72% (active)
inhibition [2]: 2%
inhibition [3]: 0%
growth inhibition [4]: 88% (active)
outcome [5]: inactive
outcome [6]: inactive
outcome [7]: inactive
outcome [8]: inactive

NC(N)=Nc1nc(-c2cccc(NC(=O)NCC(c3ccccc3)c3ccccc3)c2)cs1
growth inhibition [1]: 87% (active)
inhibition [2]: -3%
inhibition [3]: 1%
growth inhibition [4]: 100% (active)
outcome [5]: inactive
outcome [6]: inactive
outcome [7]: inactive
outcome [8]: inactive

COc1ccc(OCc2ccccn2)c(C2CCN(CCCCNC(=O)c3ccc(NC(=O)c4ccc(Cl)cc4)cc3)CC2)c1
growth inhibition [1]: 71% (active)
inhibition [2]: 18%
inhibition [3]: 4%
growth inhibition [4]: 98% (active)
outcome [5]: inactive
outcome [6]: inactive
outcome [7]: inactive
outcome [8]: inactive

C=CCN(C(=O)c1ccc(Cl)c([N+](=O)[O-])c1)c1nc(-c2ccccc2)cs1
growth inhibition [1]: 99% (active)
inhibition [2]: -13%
inhibition [3]: -6%
growth inhibition [4]: 100% (active)
outcome [5]: inactive
outcome [6]: inactive
outcome [7]: inactive
outcome [8]: inactive

CCCCCC(C)N=C(Nc1ccc([N+](=O)[O-])cc1O)Nc1ccccc1Br (stereo not given)
growth inhibition [1]: 98% (active)
inhibition [2]: -1%
inhibition [3]: 5%
growth inhibition [4]: 99% (active)
outcome [5]: inactive
outcome [6]: inactive
outcome [7]: inactive
outcome [8]: inactive

Cc1ccc(NC(=O)NC2CCN(c3ccnc4cc(Cl)ccc34)C2)cc1 (stereo not given)
growth inhibition [1]: 96% (active)
inhibition [2]: 19%
inhibition [3]: 5%
growth inhibition [4]: 101% (active)
outcome [5]: inactive
outcome [6]: inactive
outcome [7]: inactive
outcome [8]: inactive

COc1ccc(CNCc2cccc(-c3ccc(-c4nc5ccccc5[nH]4)s3)c2)cc1
growth inhibition [1]: 52% (active)
inhibition [2]: 14%
inhibition [3]: 0%
growth inhibition [4]: 90% (active)
outcome [5]: inactive
outcome [6]: inactive
outcome [7]: inactive
outcome [8]: inactive

O=C(Nc1ccc(Cl)cc1)c1ccc(CN2CCCN(Cc3cccc(F)c3)CC2)cc1
growth inhibition [1]: 8%
inhibition [2]: 59% (active)
inhibition [3]: 6%
growth inhibition [4]: 91% (active)
outcome [5]: inactive
outcome [6]: inactive
outcome [7]: inactive
outcome [8]: inactive

CCOc1ccc(/C=C/C(=O)Nc2cccc3c2CCN(C)C3)cc1
growth inhibition [1]: 3%
inhibition [2]: -2%
inhibition [3]: 0%
growth inhibition [4]: 92% (active)
outcome [5]: inactive
outcome [6]: inactive
outcome [7]: inactive
outcome [8]: inactive

O=C(Nc1cc(Oc2ccc(O)cc2)cc([N+](=O)[O-])c1)c1cc(-c2ccc(F)cc2)no1
growth inhibition [1]: 37%
inhibition [2]: 61% (active)
inhibition [3]: 0%
growth inhibition [4]: 88% (active)
outcome [5]: inactive
outcome [6]: inactive
outcome [7]: inactive
outcome [8]: inactive

CCc1cn2c3c(cc(C(=O)N[C@@H](Cc4cccc(Cl)c4)[C@H](O)CNC4CCOCC4)cc13)N(C)S(=O)(=O)CC2
growth inhibition [1]: 98% (active)
inhibition [2]: 2%
inhibition [3]: -1%
growth inhibition [4]: 98% (active)
outcome [5]: inactive
outcome [6]: inactive
outcome [7]: inactive
outcome [8]: inactive

CN1CCN(c2nc(NCCc3ccc(O)cc3)nc(NCc3ccccc3-c3ccc(C(F)(F)F)cc3)n2)CC1
growth inhibition [1]: 82% (active)
inhibition [2]: 35%
inhibition [3]: 6%
growth inhibition [4]: 90% (active)
outcome [5]: inactive
outcome [6]: inactive
outcome [7]: inactive
outcome [8]: inactive

O=C(NCCOc1ccccc1)[C@H](Cc1ccccc1)Nc1ccnc(NCC2CCCCC2)n1
growth inhibition [1]: 73% (active)
inhibition [2]: 80% (active)
inhibition [3]: 5%
growth inhibition [4]: 96% (active)
outcome [5]: inactive
outcome [6]: inactive
outcome [7]: inactive
outcome [8]: inactive

COc1cc(Cc2cnc(N)nc2N)ccc1OCc1ccc(F)c(F)c1
growth inhibition [1]: 31%
inhibition [2]: 10%
inhibition [3]: 3%
growth inhibition [4]: 90% (active)
outcome [5]: inactive
outcome [6]: inactive
outcome [7]: inactive
outcome [8]: inactive
